From paper PMC4336329 (PLoS ONE, 2015) come the findings set out here.

The whole screen tested about 310,000 compounds, of which about 14,000 (4.5%) showed an effect of 50% or more. Effects have a minus sign here. The list comes from a sample in which strong results are over-represented; it also holds similar structures and randomly drawn compounds.
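Further: peak tail current of the secondary pulse compared with the same well before compound.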

The assay deals with human ether-à-go-go-related gene (hERG) potassium channel (human, UniProt Q12809). Description: primary screen, population patch clamp on CHO cells stably expressing hERG; higher = less effect of the substance.
Chain of human ether-à-go-go-related gene (hERG) potassium channel (Q12809 whole entry, looked up): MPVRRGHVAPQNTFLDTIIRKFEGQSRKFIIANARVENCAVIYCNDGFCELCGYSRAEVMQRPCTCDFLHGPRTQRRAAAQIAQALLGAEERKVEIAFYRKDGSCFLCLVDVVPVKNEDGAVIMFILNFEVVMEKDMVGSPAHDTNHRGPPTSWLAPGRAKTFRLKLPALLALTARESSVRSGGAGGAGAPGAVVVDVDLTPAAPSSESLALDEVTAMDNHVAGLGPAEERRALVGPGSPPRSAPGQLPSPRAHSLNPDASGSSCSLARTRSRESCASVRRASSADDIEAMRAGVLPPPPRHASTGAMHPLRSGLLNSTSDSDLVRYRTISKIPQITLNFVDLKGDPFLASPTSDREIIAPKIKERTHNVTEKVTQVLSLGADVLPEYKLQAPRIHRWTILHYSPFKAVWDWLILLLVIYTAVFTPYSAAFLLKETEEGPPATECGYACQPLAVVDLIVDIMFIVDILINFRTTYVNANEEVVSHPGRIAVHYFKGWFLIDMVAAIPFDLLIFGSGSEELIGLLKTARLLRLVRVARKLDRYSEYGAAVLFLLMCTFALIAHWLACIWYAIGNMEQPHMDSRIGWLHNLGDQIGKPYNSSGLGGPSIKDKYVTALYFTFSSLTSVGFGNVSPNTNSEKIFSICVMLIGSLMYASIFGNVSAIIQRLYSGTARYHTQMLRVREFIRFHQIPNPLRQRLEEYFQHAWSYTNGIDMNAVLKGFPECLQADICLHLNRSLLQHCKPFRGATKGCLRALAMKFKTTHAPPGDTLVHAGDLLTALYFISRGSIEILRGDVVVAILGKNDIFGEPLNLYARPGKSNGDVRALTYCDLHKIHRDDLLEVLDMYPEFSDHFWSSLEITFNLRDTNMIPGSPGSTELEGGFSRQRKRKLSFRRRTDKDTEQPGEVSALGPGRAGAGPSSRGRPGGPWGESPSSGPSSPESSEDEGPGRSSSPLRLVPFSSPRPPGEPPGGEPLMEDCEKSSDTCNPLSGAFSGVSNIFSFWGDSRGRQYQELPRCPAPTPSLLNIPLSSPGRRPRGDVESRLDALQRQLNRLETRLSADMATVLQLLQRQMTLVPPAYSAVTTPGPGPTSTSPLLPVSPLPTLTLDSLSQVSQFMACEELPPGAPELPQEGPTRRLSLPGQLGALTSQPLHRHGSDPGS
For `CCc1ccc2nc(N(CCCN(C)C)C(=O)c3ccc(S(=O)(=O)N4CCc5ccccc5C4)cc3)sc2c1.Cl`, the “hERG current change (%, negative = inhibition) at 10uM” value stood at -7.91%. For `O=C(O)C(=O)O.O=C(c1ccc(F)cc1)N1CCN(C2CCCCC2)CC1`, the “hERG current change (%, negative = inhibition) at 10uM” value is recorded as -62.1%. Take `CCOCCCNC(=O)CN1C(=O)COc2ccc(S(=O)(=O)N3CCC(C)CC3)cc21`: the “hERG current change (%, negative = inhibition) at 10uM” value was 6.25%. For `Cc1cccc(CN2CCc3c([nH]c4ccccc34)C2)c1`, the “hERG current change (%, negative = inhibition) at 10uM” value worked out at -33.4%. Turning to `CS(=O)(=O)N(Cc1ccc(C(=O)NN=C2CCCC2)cc1)c1ccccc1`, the “hERG current change (%, negative = inhibition) at 10uM” value is 8.63%. As to `CCC(NC(=O)CNC(=O)CNC(=O)c1ccc(Cl)cc1Cl)c1ccc(C)cc1` (centres unmarked), the “hERG current change (%, negative = inhibition) at 10uM” value was 22.2%.

As to `CSc1ccc(CN(C)C(=O)CSCC(=O)Nc2ccc(C)cc2)cc1`, the “hERG current change (%, negative = inhibition) at 10uM” value is recorded as -73%. The result for `CC1(C)CC(=O)C=C(Nc2cc(-c3ccccc3)[nH]n2)C1` reads -11.2%; that for `CCCn1c2c(c(O)c(C(=O)NCc3ccccc3)c1=O)CCCC2`, 17%. The result for `CC(Sc1nnc(-c2cccnc2)o1)C(=O)NC1CCCCC1` (centres unmarked) reads 14.9%; that for `O=C(NCc1ccccc1Cl)/C(=C\c1cccnc1)NC(=O)c1ccccc1`, -48.7%. The result for `CCN(CC)CCNC(=S)NC(=O)c1cn(-c2ccccc2)nc1-c1ccc(OC)cc1` reads -27.3%. On to `Cc1ccc2c(c1)COc1c3ccc(C(=O)NCC4CC4)cc3nn1-2`, for which the “hERG current change (%, negative = inhibition) at 10uM” value is -6.56%. The result for `CCN(CCO)Cc1cn[nH]c1-c1ccc(C)c(C)c1` reads 9.28%. As for `CC(NCc1cc(Br)ccc1OCC(N)=O)C12CC3CC(CC(C3)C1)C2.Cl` (centres unmarked), the figure is -55.8%.

Consider `Cc1cccc(C(=O)NNC(=O)c2ccccc2-n2cccc2)c1`, for which the “hERG current change (%, negative = inhibition) at 10uM” value is on record as 11.7%. As for `CCn1c(SCC(=O)NCc2ccc3c(c2)OCO3)nnc1-c1cccs1`, the “hERG current change (%, negative = inhibition) at 10uM” value was -23.1%.

As to `CCn1c(CSc2nc3ccccc3s2)nnc1SCC(=O)c1ccc(O)cc1O`, the “hERG current change (%, negative = inhibition) at 10uM” value turned out to be 12.2%.

As for `O=C(CCC(=O)c1ccc(Br)cc1)Nc1ccc(F)cc1`, the “hERG current change (%, negative = inhibition) at 10uM” value is on record as 23.7%. The result for `C=CCn1c(SCc2c(C(=O)OC)sc(N)c2C(=O)OC)nnc1-c1ccc(Br)cc1` reads -65.4%; that for `Cc1cc(C)n2nc(CC(=O)NCc3ccc(F)cc3)nc2n1`, -0.0725%; that for `COc1ccc(N2CCN(CC(O)COc3ccccc3[N+](=O)[O-])CC2)cc1.Cl` (centres unmarked), -44.1%. As for `CC1(C)CC(=O)C=C(N2CCNCC2)C1`, the figure is 14.9%. The result for `CN(c1ccc(OCC(=O)NCc2cccnc2)cc1)S(=O)(=O)c1ccc(Cl)cc1` reads -58.4%; that for `COc1ccc2nc(C)cc(N3CC(C)OC(C)C3)c2c1` (centres unmarked), -49.6%. In the case of `CCN(CC)C(=O)C1CCCN(Cc2cccc(F)c2)C1` (centres unmarked), the “hERG current change (%, negative = inhibition) at 10uM” value turned out to be 7.43%. As for `Cn1c(=O)c2c(ncn2CC(COCc2ccccc2)OCc2ccccc2)n(C)c1=O` (centres unmarked), the figure is -12.1%; as for `O=C(CN1C(=O)NC2(CCCC2)C1=O)OCc1ccc(Cl)cc1Cl`, -20.9%. Regarding `CCOc1ccc(CCNC(=O)c2cnccn2)cc1OCC`, the “hERG current change (%, negative = inhibition) at 10uM” value was 11.1%.

On to `COc1cc(OC)c2ccc(=O)oc2c1C(CCN1CCCCC1)c1ccc(N(C)C)cc1` (centres unmarked), for which the “hERG current change (%, negative = inhibition) at 10uM” value is -16%. As for `COc1ccc(-c2cn[nH]c2-c2ccc(OC)cc2)cc1`, the figure is 8.51%; as for `Clc1ccc(CO/N=C/c2cccs2)cc1`, 12.4%. As for `COC(=O)c1cc(Br)c(=O)n(-c2ccc(OC)cc2)c1`, the figure is -0.31%; as for `CC(CCN1CCOCC1)c1ccccc1` (centres unmarked), 21.9%. As for `O=C(/C=C/Nc1ccc(F)c(Cl)c1)c1ccco1`, the figure is -0.57%; as for `COc1ccc(C(=O)C2CCN(CC(=O)Nc3ccc(C)cc3)CC2)cc1`, -53.4%.

Consider `Cc1cccc(C(=O)N2N=C(c3ccc(NS(C)(=O)=O)cc3)CC2c2cccs2)c1` (centres unmarked), for which the “hERG current change (%, negative = inhibition) at 10uM” value was -8.44%. As for `Cc1ccc(NC(=O)CSc2nnc(-c3cnccn3)n2C)cc1C`, the figure is -5.78%; as for `Cc1cc(NC(CC(C)C)C(=O)O)nc(Cc2ccccc2)n1` (centres unmarked), 9.96%; as for `O=C(NNC(=S)NCc1ccccc1)c1ccc2c(c1)OCO2`, 8.77%. For the compound `O=c1[nH]c(C2CCN(S(=O)(=O)c3ccc(C(F)(F)F)cc3)CC2)nc2c1nnn2Cc1ccccc1`, the “hERG current change (%, negative = inhibition) at 10uM” value was determined as 8.98%. Take `CCn1c(=O)c2c(nc3n2CCCN3Cc2ccccc2)n(C)c1=O`: the “hERG current change (%, negative = inhibition) at 10uM” value is recorded as -18.2%.

For the compound `CCOC(=O)c1c(CN2CCOCC2)n(-c2ccccc2)c2cc(Br)c(O)c(CN(C)C)c12`, the “hERG current change (%, negative = inhibition) at 10uM” value came out at -42.3%. The result for `Cc1ccc(S(=O)(=O)CC(=O)Nc2ncc([N+](=O)[O-])s2)cc1` reads 21.8%; that for `Cc1ccccc1N1CCN(C2CCCN(C(=O)CN3CCCC3=O)C2)CC1` (centres unmarked), 5.78%. As for `O=C(O)C(=O)O.O=[N+]([O-])c1ccc(S(=O)(=O)N2CCN(Cc3ccco3)CC2)cc1`, the figure is 15.3%; as for `CC(=O)C1=C(O)C(=O)OC1c1ccc(Cl)cc1` (centres unmarked), 7.92%; as for `CCN(CC(=O)NCc1ccc(Cl)cc1)C(=O)CSCC(=O)Nc1ccc(C)cc1`, -77.9%. The result for `CCOc1cc(C(c2c(C)[nH][nH]c2=O)c2c(C)[nH][nH]c2=O)ccc1OC(=O)c1cccc([N+](=O)[O-])c1` reads -4.87%; that for `O=C(NCCCN1CCCC1)c1cc(Sc2ccc(F)cc2)nc2ccccc12`, -74.1%.

Take `CCCCN(CC)CCCNC(=O)C1c2ccccc2C(=O)N(C)C1c1cn(C)c2ccccc12` (centres unmarked): the “hERG current change (%, negative = inhibition) at 10uM” value is listed as -72.7%.

As for `Cn1ncc(C(=O)Nc2ccc(OC(F)(F)F)cc2)c1-n1cccc1`, the “hERG current change (%, negative = inhibition) at 10uM” value is listed as -81.3%. As for `CS(=O)(=O)CCC(C(=O)OCc1ccc(Br)cc1)N1C(=O)c2ccccc2C1=O` (centres unmarked), the figure is -0.0845%.

Take `CS(=O)(=O)Nc1ccc(C2=NN(C(=O)c3ccco3)C(c3ccccc3)C2)cc1` (centres unmarked): the “hERG current change (%, negative = inhibition) at 10uM” value is -77.6%.

Consider `CCCCNC(=S)Nc1ccc2nc(N3CCN(CC)CC3)cc(C)c2c1`, for which the “hERG current change (%, negative = inhibition) at 10uM” value amounted to -44.6%. As for `CNC(=O)N(O)C1N(/N=C/c2ccc(SC)cc2)C(=S)SC1(C)C` (centres unmarked), the figure is 26.3%.
